# Shown is part of a subset that was picked to be rich in hits.
# Dicer processing: human Dicer pre-microRNA cleavage inhibition. Q9UPY3. cat-ELCCA pre-miR-21 Dicer processing, chemiluminescence; hits give high values. z-score at 25 µM. 6% of 47,000 active. AID 1347074; in the data active means z-score above about 3, passing the limit was not always enough;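 further: plate controls were vehicle for no effect and no enzyme for full effect; higher signal means more uncleaved substrate so more Dicer inhibition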
# * = called active by the depositor.
SMILES,Dicer processing
COc1ccc2c(c1)c(C(=O)O)c(C)n2C,0.29
CNC(=O)Oc1noc2ccc(Cl)cc12,-0.49
CCOC(=O)C1=C(N)Oc2c(c(=O)oc3ccccc23)C1c1ccccc1 (centres undefined),6.5
c1cc2c(cc1CCNCc1ccc3c(c1)OCO3)OCO2,2.5
O=C1C(=Cc2ccco2)C(=O)N(c2ccccc2)C(=S)N1c1ccccc1,3.3*
COc1ccc(OC)c(NC2=NCCS2)c1,3.1*
CN(C)C(=O)Oc1noc2ccc(Cl)cc12,0.46
COc1ccc(Br)c(NC2=NCCS2)c1,-0.17
CCCc1cc(=O)oc2cc(OC(=O)N(C)C)ccc12,0.68
Cc1ccc(Cn2nc(C(=O)Nc3ccccc3)cc2C)cc1,-0.56
COc1ccc(O)c(C(C)(C)C)c1,3.8*
Cc1cccc(NC2=NCC(C)S2)c1 (centres undefined),-0.23
Cc1ccc(S(=O)(=O)N2CCCCC2c2cccnc2)cc1 (centres undefined),-0.61
CN(C)C(=O)Oc1nnc(SCc2ccc(Cl)cc2Cl)n1-c1cccc(Cl)c1,0.42
CC1(C)CCC(C)(C)c2cc(-c3csc(CS(=O)(=O)C(C)(C)C)n3)ccc21,-1.3
COc1cc2c(=O)n(-c3ccccc3)c(=S)[nH]c2c(OC)c1OC,-0.35
COc1ccc(O)c(CN2CCN(Cc3ccc(Br)cc3)CC2)c1,5.1*
CC12CCC(=O)C=C1C=CC1C2CCC2(C)C1CC[C@]2(C)O (some centres undefined),-1.2
Cc1nc2cc(Cl)ccc2c(=O)n1-c1ccc(F)cc1,-0.39

# From PubChem BioAssay
